Records with an inconclusive call do not appear. The source made the active and inactive calls. Unless noted, calls come from the whole dose curve; as a rule, active = well fitted curve in the direction sought with a large enough effect in the repeat runs; inconclusive = weak or mixed curves; inactive = no such curve, though single readings can be large; an effect the other way counts as inactive or inconclusive.
Key:
[1] = qHTS assay to identify small molecule agonists of the peroxisome proliferator-activated receptor delta (PPARd) signaling pathway - cell viability counter screen (AID 743211); note: nearly all actives have a fitted effect of over 55% in size; note: potency is the fitted concentration of half-maximal effect
In short: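 Tox21 library compounds, delivered in DMSO, were incubated 17 h with PPARd-bla HEK293H cells; cytotoxicity was taken from CellTiter-Glo luminescence read 30 min after reagent addition.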

[2] = molecular target: Peroxisome proliferator-activated receptor delta (Homo sapiens) (UniProt Q03181); assay: qHTS assay to identify small molecule agonists of the peroxisome proliferator-activated receptor delta (PPARd) signaling pathway (AID 743212; calls by dose curve)
Chain of Peroxisome proliferator-activated receptor delta (Homo sapiens) (Q03181 whole entry, looked up): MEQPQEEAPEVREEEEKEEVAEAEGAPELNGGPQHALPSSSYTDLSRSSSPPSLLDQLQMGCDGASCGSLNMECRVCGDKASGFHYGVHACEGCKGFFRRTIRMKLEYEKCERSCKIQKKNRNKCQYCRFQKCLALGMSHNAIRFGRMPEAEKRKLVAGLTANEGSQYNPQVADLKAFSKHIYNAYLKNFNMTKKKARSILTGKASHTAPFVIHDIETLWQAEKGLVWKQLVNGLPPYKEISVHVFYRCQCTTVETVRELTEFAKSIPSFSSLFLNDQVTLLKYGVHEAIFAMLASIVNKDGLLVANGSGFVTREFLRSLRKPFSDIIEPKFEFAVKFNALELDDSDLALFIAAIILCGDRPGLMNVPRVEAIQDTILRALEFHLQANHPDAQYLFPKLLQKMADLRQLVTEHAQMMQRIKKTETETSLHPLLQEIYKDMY
In short: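 A PPARd-bla HEK293H line with beta-lactamase under an Upstream Activator Sequence is treated with compounds at 37 C. Substrate loading for 2 h at room temperature precedes the fluorescence measurement.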

[3] = qHTS assay to identify small molecule antagonists of the peroxisome proliferator-activated receptor delta (PPARd) signaling pathway - cell viability counter screen (AID 743213); note: nearly all actives have a fitted effect of over 50% in size; note: potency is the fitted concentration of half-maximal effect
In short: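 HEK293H cells with the PPARd UAS-bla reporter, co-treated 17 h at 37 C with compounds and L165041 (300 nM final), were lysed with CellTiter-Glo. Luminescence indicated viable cell content.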

[4] = molecular target: Bile acid receptor (Homo sapiens) (UniProt Q96RI1); assay: qHTS assay to identify small molecule antagonists of the farnesoid-X-receptor (FXR) signaling pathway (AID 743217; active = well fitted inhibition curve with a large enough effect in the signal ratio in the repeat runs, not every such curve was filed as active; the % refers to the signal ratio)
Chain of Bile acid receptor (Homo sapiens) (Q96RI1 whole entry, looked up): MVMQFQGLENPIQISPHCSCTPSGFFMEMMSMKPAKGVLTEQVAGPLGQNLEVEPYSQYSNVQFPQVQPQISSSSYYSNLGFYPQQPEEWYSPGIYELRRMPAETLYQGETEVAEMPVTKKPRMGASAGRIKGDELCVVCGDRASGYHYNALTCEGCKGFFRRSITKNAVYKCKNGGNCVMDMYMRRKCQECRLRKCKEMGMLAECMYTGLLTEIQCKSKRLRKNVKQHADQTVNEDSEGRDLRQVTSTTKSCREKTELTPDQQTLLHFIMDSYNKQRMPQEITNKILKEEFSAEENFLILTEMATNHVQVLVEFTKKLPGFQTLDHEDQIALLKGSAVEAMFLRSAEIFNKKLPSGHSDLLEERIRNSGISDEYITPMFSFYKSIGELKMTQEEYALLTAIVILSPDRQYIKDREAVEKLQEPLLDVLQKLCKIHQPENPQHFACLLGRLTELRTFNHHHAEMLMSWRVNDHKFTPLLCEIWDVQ
In short: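 Beta-lactamase reporter under UAS control in HEK 293T cells; compound exposure 16 h at 37 °C in the presence of chenodeoxycholic acid (50 uM final); signal from B/G FRET substrate after 2 h at room temperature.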

[5] = qHTS assay to identify small molecule agonists of the farnesoid-X-receptor (FXR) signaling pathway - cell viability counter screen (AID 743218); note: nearly all actives have a fitted effect of over 45% in size; note: potency is the fitted concentration of half-maximal effect
In short: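 In GeneBLAzer FXR-UAS-bla HEK 293T cells, compounds act for 16 h at 37 C. Cell viability is then scored in the reporter wells by CellTiter-Glo, 30 min at RT, luminescence.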

[6] = molecular target: Bile acid receptor (Homo sapiens) (UniProt Q96RI1); assay: qHTS assay to identify small molecule agonists of the farnesoid-X-receptor (FXR) signaling pathway (AID 743220; active = well fitted activation curve with a large enough effect in the signal ratio in the repeat runs, not every such curve was filed as active; the % refers to the signal ratio)
In short: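 Beta-lactamase reporter under UAS control in GeneBLAzer FXR HEK 293T cells (5000/well) measured with LiveBLAzer FRET substrate after 2 h at room temperature. Compound exposure lasted 16 h at 37C.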

[7] = molecular target: Vitamin D3 receptor (Homo sapiens) (UniProt P11473); assay: qHTS assay to identify small molecule agonists of the vitamin D receptor (VDR) signaling pathway (AID 743222; calls by dose curve)
Chain of Vitamin D3 receptor (Homo sapiens) (P11473 whole entry, looked up): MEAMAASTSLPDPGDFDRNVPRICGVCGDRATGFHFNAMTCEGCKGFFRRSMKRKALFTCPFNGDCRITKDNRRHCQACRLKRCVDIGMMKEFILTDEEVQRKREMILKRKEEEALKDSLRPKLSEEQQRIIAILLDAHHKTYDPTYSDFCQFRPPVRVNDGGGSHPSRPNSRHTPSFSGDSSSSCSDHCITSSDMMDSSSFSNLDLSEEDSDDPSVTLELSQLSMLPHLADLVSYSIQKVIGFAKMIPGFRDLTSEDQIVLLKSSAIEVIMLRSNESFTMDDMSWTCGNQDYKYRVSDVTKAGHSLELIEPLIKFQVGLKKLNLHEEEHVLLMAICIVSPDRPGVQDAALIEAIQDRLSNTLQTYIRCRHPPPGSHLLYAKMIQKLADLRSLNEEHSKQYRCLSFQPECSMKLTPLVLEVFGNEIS
In short: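 Agonist activity measured in VDR-bla reporter cells. Exposure 16 h, 37C, 5% CO2; detection by B/G FRET substrate, 2 h RT.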

[8] = qHTS assay to identify small molecule antagonists of the vitamin D receptor (VDR) signaling pathway - cell viability counter screen (AID 743225); note: nearly all actives have a fitted effect of over 50% in size; note: potency is the fitted concentration of half-maximal effect
In short: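 Same-well multiplex: following 16 h treatment of HEK 293T cells carrying a UAS-driven beta-lactamase reporter with compound and agonist (3 nM final), and a 2 h FRET substrate step, CellTiter-Glo was added and luminescence read after 30 min.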

[9] = qHTS assay to identify small molecule agonists of the NFkB signaling pathway - cell viability counter screen (AID 1159515; calls by dose curve; note: nearly all actives have a fitted effect of over 55% in size; note: potency is the fitted concentration of half-maximal effect)
In short: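 Viability in NFkB-bla ME-180 cells was measured by CellTiter-Glo luminescence, 30 min room temperature, in wells already treated 5 hr with compounds and read for reporter FRET.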

[10] = qHTS assay to identify small molecule agonists of the endoplasmic reticulum stress response signaling pathway (AID 1159516; active = well fitted activation curve with a large enough effect in the signal ratio in the repeat runs, not every such curve was filed as active; the % refers to the signal ratio)
In short: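 ER stress element reporter (bla) in HeLa. 1,500 cells/well, overnight attachment; 5 hr compound; 2 hr RT substrate; dual-emission fluorescence.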

[11] = qHTS assay to identify small molecule antagonists of the retinoid-related orphan receptor gamma (ROR-gamma) signaling pathway - cell viability counter screen (AID 1159520); note: nearly all actives have a fitted effect of over 50% in size
In short: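 Tet-on ROR gamma CHO cells (1,000/well) were plated 4 hr, given compounds in DMSO for 2 hr at 37 C, then induced with 1 uM final doxycycline for 16 hr. Viability was read as ATP by CellTiter-Glo luminescence after 30 min.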

[12] = qHTS assay to identify small molecule agonists of the AP-1 signaling pathway - cell viability counter screen (AID 1159525; calls by dose curve; note: nearly all actives have a fitted effect of over 55% in size)
In short: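 ME-180 AP-1-bla, 2500 cells/well, Opti-MEM + 0.5% dialyzed FBS; overnight 37 °C; cpd 15-pt titration, 5 h 37 °C; CellTiter-Glo 30 min RT; luminescence read; normalised to TOAB and DMSO controls.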

[13] = qHTS assay to identify small molecule antagonists of the farnesoid-X-receptor (FXR) signaling pathway - cell viability counter screen (AID 743221; active = well fitted cell-killing curve with a large enough effect in the repeat runs, not every such curve was filed as active; note: nearly all actives have a fitted effect of over 50% in size; note: potency is the fitted concentration of half-maximal effect)
In short: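 Cytotoxicity is taken from ATP luminescence (CellTiter-Glo, 30 min, room temperature) in FXR-bla HEK 293T cells previously incubated 16 h at 37 C with compound and chenodeoxycholic acid at 50 uM final.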

[14] = qHTS assay to identify small molecule agonists of the vitamin D receptor (VDR) signaling pathway - cell viability counter screen (AID 743224)
In short: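 VDR-bla cell line, quantitative HTS format; 16 h compound incubation (37C, 5% CO2); ATP-based CellTiter-Glo luminescence measured in the reporter assay wells.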

[15] = qHTS assay to identify small molecule agonists of the endoplasmic reticulum stress response signaling pathway - cell viability counter screen (AID 1159517; calls by dose curve)
In short: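 CellTiter-Glo was added to wells already read for beta-lactamase FRET, and luminescence was recorded 30 min later. Cells: ESRE-bla HeLa, 1,500 per well, compound exposure 5 hr at 37 C.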

[16] = molecular target: Nuclear receptor ROR-gamma (Homo sapiens) (UniProt P51449); assay: qHTS assay to identify small molecule antagonists of the retinoid-related orphan receptor gamma (ROR-gamma) signaling pathway (AID 1159521; note: nearly all actives have a fitted effect of over 50% in size; note: potency is the fitted concentration of half-maximal effect)
In short: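 Inducible-expression reporter assay: doxycycline (1 uM final) switched on RORγ in CHO cells bearing a ROR response element-luciferase construct, with test compounds present from 2 h beforehand. Decreased luminescence after 16 h defined antagonist activity.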

[17] = qHTS assay to identify small molecule agonists of the AP-1 signaling pathway (AID 1159526; calls by dose curve)
[18] = molecular target: Retinoic acid receptor RXR-alpha (Homo sapiens) (UniProt P19793); assay: qHTS assay to identify small molecule agonists of the RXR signaling pathway (AID 1159527; calls by dose curve; note: nearly all actives have a fitted effect of over 35% in size)
Chain of Retinoic acid receptor RXR-alpha (Homo sapiens) (P19793 whole entry, looked up): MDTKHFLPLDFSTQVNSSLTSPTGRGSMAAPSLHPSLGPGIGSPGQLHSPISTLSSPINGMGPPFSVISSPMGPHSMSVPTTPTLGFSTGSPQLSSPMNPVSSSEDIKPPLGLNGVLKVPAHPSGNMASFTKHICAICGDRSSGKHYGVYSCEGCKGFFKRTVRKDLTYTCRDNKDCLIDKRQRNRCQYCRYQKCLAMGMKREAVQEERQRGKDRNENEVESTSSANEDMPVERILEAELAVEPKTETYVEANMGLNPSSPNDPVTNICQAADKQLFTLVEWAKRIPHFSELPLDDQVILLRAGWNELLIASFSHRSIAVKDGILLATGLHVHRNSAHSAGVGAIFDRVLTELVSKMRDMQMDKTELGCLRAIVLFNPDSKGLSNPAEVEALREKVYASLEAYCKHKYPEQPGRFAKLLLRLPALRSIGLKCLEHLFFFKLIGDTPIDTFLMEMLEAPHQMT
In short: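 Compounds in DMSO were added to RXR-alpha-UAS-bla HEK 293T cells kept in 2% charcoal-stripped serum, and incubated 16 hr at 37 C with 5% CO2. Reporter signal came from a 2 hr B/G FRET substrate step.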

[19] = molecular target: Peroxisome proliferator-activated receptor delta (Homo sapiens) (UniProt Q03181); assay: qHTS assay to identify small molecule antagonists of the peroxisome proliferator-activated receptor delta (PPARd) signaling pathway (AID 743215; active = well fitted inhibition curve with a large enough effect in the signal ratio in the repeat runs, not every such curve was filed as active; the % refers to the signal ratio;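 note: cells stimulated with agonist L165041 at 300 nM final during compound exposure; series mostly up to about 62 µM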)
In short: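 Antagonist-mode beta-lactamase reporter screen: HEK293H cells with UAS-bla under PPARd control, stimulated by 300 nM L165041 (final) alongside test compound for 17 h at 37 C, then FRET fluorescence after 2 h substrate incubation.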

[20] = molecular target: Vitamin D3 receptor (Homo sapiens) (UniProt P11473); assay: qHTS assay to identify small molecule antagonists of the vitamin D receptor (VDR) signaling pathway (AID 743223; active = well fitted inhibition curve with a large enough effect in the signal ratio in the repeat runs, not every such curve was filed as active; the % refers to the signal ratio)
In short: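 Quantitative HTS in VDR-bla reporter cells stimulated with 1alpha,25-dihydroxyvitamin D3, 3 nM final. Compound exposure 16 h, 37C, 5% CO2. Read-out: beta-lactamase FRET substrate fluorescence, 2 h RT.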

Measured: Potency

OCCN1CCN(CCCN2c3ccccc3Sc3ccc(C(F)(F)F)cc32)CC1
inactive: [2] | [4] | [6] | [7] | [9] | [10] | [11] | [12]
active: [1] 26.6 µM | [3] 11.9 µM | [5] 29.8 µM | [8] 23.9 µM

O=c1oc2cc(O)ccc2c2oc3cc(O)ccc3c12
inactive: [1] | [3] | [5] | [13] | [14] | [8] | [9] | [15] | [11] | [16] | [12] | [17]

CNc1ccc([N+](=O)[O-])cc1
active: [5] 27.6 µM
inactive: [13] | [14] | [8] | [9] | [15] | [11] | [16] | [12] | [17] | [18]

Cc1cc(C(C)(C)C)c(O)c(C)c1Cn1c(=O)n(Cc2c(C)cc(C(C)(C)C)c(O)c2C)c(=O)n(Cc2c(C)cc(C(C)(C)C)c(O)c2C)c1=O
inactive: [2] | [19] | [13] | [20] | [14] | [9] | [15] | [11] | [16] | [12] | [17] | [18]
active: [8] 12.3 µM

Cc1cccc(C(=O)O)c1O
inactive: [1] | [19] | [4] | [5] | [6] | [13] | [7] | [20] | [14] | [8] | [9] | [15] | [11] | [16] | [12] | [17] | [18]

CCO[C@@H]1O[C@H](C(COCc2ccccc2)OCc2ccccc2)[C@H](OCc2ccccc2)[C@H]1O (some centres not stated)
inactive: [3] | [6] | [14] | [8] | [10]
active: [5] 21.1 µM | [13] 13.3 µM | [9] 21.3 µM

CCCCC(CC)COC(=O)CCCCC(=O)OCc1ccccc1 (configuration not stated)
inactive: [2] | [3] | [19] | [5] | [13] | [7] | [20] | [14] | [8] | [9] | [15] | [11] | [16] | [12] | [17] | [18]

O=C1NC(=O)[C@@H]2CC=CC[C@H]12
active: [5] 21.9 µM | [16] 54.5 µM
inactive: [1] | [3] | [6] | [13] | [7] | [20] | [14] | [9] | [15] | [11] | [12] | [17]

COCCOc1cc2cc(C(=O)NC3CCN(C(C)C)CC3)n(CC(=O)Nc3ccc(Cl)cn3)c2cn1
inactive: [1] | [3] | [5] | [13] | [7] | [14] | [8] | [9] | [15] | [11] | [16] | [12] | [17] | [18]
